# Assay outcomes from PubChem BioAssay.
# In the library only some 1.4% were active in any assay of this set; here they are far more common.
# AID504770 = E. coli YBA685 growth inhibition, screen for V. cholerae RctB inhibitors. E. coli YBA685 rctB-dependent plasmid, OD600 growth, 3 h; active compounds read low. z-score (no concentration beside the values). 130,000 compounds, 0.27% hits. AID 504770; in the data active means z-score below about -2, passing the limit was not always enough
# Polio RdRp inh = inhibitors of poliovirus RNA polymerase binding and polymerization | % elongation, % (compound at 16.7 µg/mL) | poliovirus polymerase elongation, fluorescence polarization; active compounds read low | 150,000 compounds, 0.66% hits | P03300; in the data active means % elongation below about 90%
# MbtI inh = blocks the Mycobacterium tuberculosis siderophore enzyme MbtI; P9WFX0; purified MbtI enzyme, fluorescence intensity read-out; inhibition, % (concentration not given with the values); 100,000 compounds, 0.89% hits; in the data active means inhibition mostly above about 56%, no sharp cut-off; inactive means mostly below about 77%
# Target sequence (P9WFX0 whole entry, looked up): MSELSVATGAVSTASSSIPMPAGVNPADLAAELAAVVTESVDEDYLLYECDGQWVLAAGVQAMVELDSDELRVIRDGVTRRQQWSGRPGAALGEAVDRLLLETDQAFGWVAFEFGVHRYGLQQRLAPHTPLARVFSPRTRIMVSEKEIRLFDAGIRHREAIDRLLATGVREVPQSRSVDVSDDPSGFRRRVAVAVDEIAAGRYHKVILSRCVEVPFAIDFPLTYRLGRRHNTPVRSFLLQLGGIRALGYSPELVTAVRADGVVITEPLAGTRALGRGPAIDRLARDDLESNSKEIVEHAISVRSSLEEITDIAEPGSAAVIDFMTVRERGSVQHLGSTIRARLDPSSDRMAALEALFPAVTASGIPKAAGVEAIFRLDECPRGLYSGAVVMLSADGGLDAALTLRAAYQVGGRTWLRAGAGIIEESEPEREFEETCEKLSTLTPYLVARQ
# MenB inh = inhibitors of Mycobacterium tuberculosis MenB enzyme. P9WNP5. MenB enzyme assay, absorbance read-out. inhibition, % (no concentration beside the values). 100,000 compounds, 0.43% hits. AID 540299; in the data active means inhibition above about 21%, passing the limit was not always enough
# Starred values were filed as active, the others as inactive; x = no result shown.
SMILES,AID504770,Polio RdRp inh,MbtI inh,MenB inh
CCOc1ccc(N2C(=O)CC(N3CCCCC3CC)C2=O)cc1 (centres undefined),-0.05,103,55*,9
NNc1nc(-c2ccccc2)c2ccccc2n1,1.2,x,x,x
CC(=O)Nc1ccc(N=Cc2ccc(OC(=O)c3ccccc3Br)cc2O)cc1,0.05,x,x,x
CN=C1S/C(=C\c2ccc(Cl)cc2)C(=O)N1C,0.05,88*,6,6
O=C(O)c1ccc2ncsc2c1,-0.35,88*,77,x
CCOC(=O)c1ccc(NC(=O)N2CC3CCCN3c3ccccc32)cc1 (centres undefined),x,111,x,x
O=c1oc2ccc(Cl)cc2cc1-c1cn2c(n1)sc1ccccc12,x,101,x,x
COCCNC(=S)N1CCCN(c2nc3cc(C)ccc3cc2C#N)CC1,-0.6,102,22,21*
O=c1[nH]cnc2sc3c(c12)CCCC3,1.2,101,29,34*
O=C(Cn1c2c(c(-c3ccccc3Cl)cc1=O)CCC2)NCC1CCCO1 (centres undefined),-0.85,101,64,-21
CCOc1cccc(CNCCN2CCOCC2)c1,0.35,97,-2,-46
O=C1CCCC2=C1C(c1cccs1)C1C(=O)c3ccccc3C1=N2 (centres undefined),-0.55,72*,x,-15
CC1CCN(S(=O)(=O)c2ccc3[nH]c(=O)cc(C(=O)NCCCN4CCOCC4)c3c2)CC1,-0.4,99,22,-10
CC(C)(C)OC(=O)NCc1cccs1,0.95,102,6,33*
O=C1C2SCCN2C(=S)N1c1cccc(C(F)(F)F)c1 (centres undefined),-0.8,100,70*,2
COCCCNC(=O)c1cc2c(-c3cccc(OC)c3)nn(C)c2s1,x,103,x,x
O=C1NC(=O)N(C2CCCCC2)C(=O)/C1=C/c1ccc(Br)cc1,1.9,100,34,-15
CCn1c(SCC(=O)OCC(=O)N2CCc3ccccc32)nnc1-c1cccs1,0.2,101,-44,-21
Cc1ccc(C(=O)Sc2nc(C)cc(C)n2)cc1,1.8,103,78*,-8
CCCCc1c(C(=O)O)cccc1C(=O)O,0.85,102,-4,27*
O=c1c2c(F)c(F)c(F)c(F)c2on2c3c(cc12)CCCC3,0.35,87*,-12,-10
Nc1sc(=S)nc2ccccc12,-0.35,97,52*,-99
CCC(CC)C(=O)Nc1cc(C)c2c(=O)oc3ccccc3c2n1,-0.1,x,x,x
CN(c1ccc(Br)cc1)S(=O)(=O)c1cnc[nH]1,1.5,x,x,x
C#CCSc1n[nH]c(-c2ccccc2)n1,0.6,102,83*,-14
SMILES,AID504770,Polio RdRp inh,MbtI inh,MenB inh
CC(C)C(=O)Nc1cccc(-c2nc3ccccc3c(=O)o2)c1,-3.5*,101,5,-15
O=c1cc(-c2ccccc2)ss1,-0.4,82*,53*,-14
Cc1noc(C)c1-n1sc(=O)n(CC2CC2)c1=O,-0.8,93,99*,15
O=C1N/C(=N\Nc2ccccc2)S/C1=C\c1ccccc1,-0.45,108,80*,-36
CCOC(=O)C1CCN(/C=C2\C(=O)NC(=S)N(CC)C2=O)CC1,-0.05,97,1,-20
O=C1NC(=O)C(=Cc2ccc(Sc3ccc(Cl)cc3)o2)C(=O)N1,0.5,104,92*,-26
CN(C)C1CCS(=O)(=O)C1 (centres undefined),-0.55,102,-13,-36
CCc1nnc2c(Nc3cccc(C(C)=O)c3)nc3ccccc3n12,x,103,x,x
COc1ccccc1OCC(=O)NCC(c1ccc(Cl)cc1)N1CCCCC1 (centres undefined),x,105,x,x
Cc1cccc(N2C(=O)CC(Sc3nccc(C)n3)C2=O)c1 (centres undefined),-0.05,101,63*,4
COc1cccc(C(O)c2nc3ccccc3n2C(C)C)c1OC (centres undefined),-0.65,100,-2,7
COC(CN(C)S(=O)(=O)c1ccc(N2CCCCS2(=O)=O)cc1)OC,-1.2,100,-1,-25
COc1ccc(NC(=O)CNC(N)=O)cc1NS(=O)(=O)c1ccc(F)cc1,0.6,105,9,-4
CCCCCCCc1c(COC)[nH]c(=S)[nH]c1=O,-0.5,102,55*,-31
Cc1nc2sccn2c1-c1nc(-c2ccc(Br)o2)c(C(=O)c2ccc3c(c2)OCCO3)s1,0.3,107,98*,4
Cc1noc(/C=C/N(C)C)c1S(=O)(=O)N1CCCC(C(=O)N2CCc3ccccc32)C1 (centres undefined),-0.15,100,-3,12
CCOC(=O)CCn1cc(/C=C(\C#N)C(N)=S)c(-c2ccccc2)n1,0.95,89*,51,-53
Cn1cc(NC(=O)NCc2ccccn2)c2ccccc2c1=O,-2*,99,-17,-18
CC(C)CN(c1ccccc1)S(=O)(=O)c1nnc(NC(=O)C2CCCCC2)s1,x,104,x,x
CCN1CCN(CCCNC(=O)c2cc3c(=O)n(C)c4ccccc4c3s2)CC1,x,74*,x,x
CC(C)(CC(=O)NCc1ccc(Cl)cc1Cl)CC1=NS(=O)(=O)c2ccccc2N1,x,110,x,x
Cn1cc(NC(=O)Nc2ccccc2F)c2ccccc2c1=O,0.55,84*,-32,-8
O=C(Nc1ccno1)NN1CCOCC1,-3.2,108,-6,-12
CCOC(=O)/C(C#N)=C\N1CCOCC1,-0.25,102,11,-1
O=c1[nH]c2cc3c(cc2[nH]1)OCCO3,-0.65,101,83,37*
SMILES,AID504770,Polio RdRp inh,MbtI inh,MenB inh
CCCCS(=O)(=O)Nc1ccc(C)cn1,0.55,83*,101,0
COc1ccc(NC(=O)CC2SC(=Nc3ccccc3)N(c3ccccc3)C2=O)cc1 (centres undefined),0.25,103,-1,-23
CCOC(=O)c1sc(NC(=O)c2cc(C(C)C)on2)c(C(=O)OCC)c1C,0.25,101,6,-11
CCCC(C)C1C(C#N)=C(N)Oc2cc(N)ccc21 (centres undefined),0.6,106,8,-2
CCOC(=O)c1cc2c(=O)n3ccccc3nc2n(Cc2ccco2)c1=NC(=O)c1ccc(C)c(C)c1,x,106,x,x
CCNc1nc(NCC)nc(N(C)N)n1,-0.35,101,-17,32*
N=C(N)N=Nc1c(O)[nH]c2ccccc12,-0.75,101,15,-145
O=c1[nH][nH]c(=S)n1CC1CCCO1 (centres undefined),0.05,95,83,-17
CCC(=O)N(c1n[nH]c(=S)s1)C1CC1,-0.65,x,91*,-13
Cc1nc2sccn2c1-c1csc(Nc2cccc(Cl)c2C)n1,-0.2,99,70*,-11
COc1ccccc1N1CCN(C(=O)Nc2cn(CC(C)C)c(=O)c3ccccc23)CC1,x,104,x,x
CCCCCn1c(=O)[nH]c2cc(C(=O)NCCCC)ccc2c1=O,-0.6,101,-11,-28
CCn1c(=O)c(C(=O)CN2CCc3ccccc32)c(N)n(Cc2ccccc2)c1=O,-0.9,97,-32,-24
Cc1ccc(CNC2=NCCC2)n1C,0.5,105,17,-1
CCOC(=O)N1CCC(NC(=O)CNC(=O)c2ccco2)CC1,-2.7*,x,-16,x
